Test results reported in paper PMC7862700, “An all-to-all approach to the identification of sequence-specific readers for epigenetic DNA modifications on cytosine”.

Assays:
Assay in all cases: DAPPL (digital affinity profiling via proximity ligation, sequencing); 10 mM Tris-HCl pH 7.5, 50 mM NaCl, 1 mM DTT, 4% glycerol, room temperature, 30 min; GST-TFs on glutathione beads, 16-mer random dsDNA library, 0.1% formaldehyde crosslink after washing; high values mean tight binding
Settings in all cases: protein: recombinant; tags: N-terminal GST; dsDNA, one strand shown
ERF = molecular target: T1, ERF (Homo sapiens, UniProt P50548 1-548)
T1 sequence: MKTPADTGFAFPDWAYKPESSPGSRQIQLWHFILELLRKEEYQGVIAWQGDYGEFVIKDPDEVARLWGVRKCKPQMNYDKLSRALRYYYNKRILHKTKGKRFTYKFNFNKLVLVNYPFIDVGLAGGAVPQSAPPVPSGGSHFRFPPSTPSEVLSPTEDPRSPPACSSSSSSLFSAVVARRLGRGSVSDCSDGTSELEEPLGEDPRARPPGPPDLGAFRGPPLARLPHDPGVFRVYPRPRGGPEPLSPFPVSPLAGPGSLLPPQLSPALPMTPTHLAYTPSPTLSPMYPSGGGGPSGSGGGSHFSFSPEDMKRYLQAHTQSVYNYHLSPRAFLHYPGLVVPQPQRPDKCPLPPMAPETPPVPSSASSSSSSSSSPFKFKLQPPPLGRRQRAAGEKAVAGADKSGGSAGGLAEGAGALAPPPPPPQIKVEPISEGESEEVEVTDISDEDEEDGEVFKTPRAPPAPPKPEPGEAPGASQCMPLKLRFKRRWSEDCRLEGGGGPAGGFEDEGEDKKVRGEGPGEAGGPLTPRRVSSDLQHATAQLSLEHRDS
How it was run: (§1)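 GST fusions of human transcription factors were expressed in yeast and captured with glutathione beads. Once given DNA barcodes and pooled alongside a tag-only sample, they were incubated for 30 min at room temperature with 200 nmole of a random double-stranded 16-mer DNA library in Tris/NaCl/DTT/glycerol buffer, then washed, crosslinked (0.1% formaldehyde), proximity-ligated, PCR-amplified and sequenced on an Illumina NextSeq500. The binding signal of each hexamer is its read frequency for a factor divided by its frequency for the tag-only sample.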

ETV3L = molecular target: T2, ETV3L (Homo sapiens, UniProt Q6ZN32 1-361)
T2 sequence: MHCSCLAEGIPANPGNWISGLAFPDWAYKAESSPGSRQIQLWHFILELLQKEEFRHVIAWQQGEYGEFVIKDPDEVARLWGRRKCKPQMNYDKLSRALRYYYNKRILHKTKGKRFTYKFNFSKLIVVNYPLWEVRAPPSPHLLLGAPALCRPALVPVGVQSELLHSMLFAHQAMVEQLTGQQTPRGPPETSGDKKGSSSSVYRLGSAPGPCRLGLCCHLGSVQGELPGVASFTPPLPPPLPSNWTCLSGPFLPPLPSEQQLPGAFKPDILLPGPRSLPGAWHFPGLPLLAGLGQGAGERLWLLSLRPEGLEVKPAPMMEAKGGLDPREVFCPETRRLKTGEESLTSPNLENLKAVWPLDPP
How it was run: as §1

ETS2 = molecular target: T3, ETS2 (Homo sapiens, UniProt P15036 1-469)
T3 sequence: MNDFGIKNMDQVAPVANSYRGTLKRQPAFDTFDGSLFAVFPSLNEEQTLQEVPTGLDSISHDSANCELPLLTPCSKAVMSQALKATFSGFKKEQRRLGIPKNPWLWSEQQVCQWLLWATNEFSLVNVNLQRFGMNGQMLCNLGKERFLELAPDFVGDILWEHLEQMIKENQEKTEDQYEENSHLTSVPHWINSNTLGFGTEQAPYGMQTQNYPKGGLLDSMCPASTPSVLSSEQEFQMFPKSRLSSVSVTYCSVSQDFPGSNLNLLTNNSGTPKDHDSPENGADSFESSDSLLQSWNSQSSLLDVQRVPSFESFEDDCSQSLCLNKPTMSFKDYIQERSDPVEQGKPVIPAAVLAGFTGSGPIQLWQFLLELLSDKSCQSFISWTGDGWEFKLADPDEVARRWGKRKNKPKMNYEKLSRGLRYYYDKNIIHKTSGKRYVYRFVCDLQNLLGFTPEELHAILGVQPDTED
How it was run: as §1

SPDEF = molecular target: T4, SPDEF (Homo sapiens, UniProt O95238 1-335)
T4 sequence: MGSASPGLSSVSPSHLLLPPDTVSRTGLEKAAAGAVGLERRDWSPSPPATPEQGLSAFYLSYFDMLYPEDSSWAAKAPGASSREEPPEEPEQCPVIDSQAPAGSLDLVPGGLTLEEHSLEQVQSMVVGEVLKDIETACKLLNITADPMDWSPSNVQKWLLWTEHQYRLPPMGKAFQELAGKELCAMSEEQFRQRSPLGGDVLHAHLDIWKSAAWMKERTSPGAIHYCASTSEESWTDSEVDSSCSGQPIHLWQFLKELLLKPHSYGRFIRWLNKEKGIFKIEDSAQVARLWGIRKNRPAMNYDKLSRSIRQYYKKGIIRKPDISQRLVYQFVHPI
How it was run: as §1

ETV7 = molecular target: T5, ETV7 (Homo sapiens, UniProt Q9Y603 1-341)
T5 sequence: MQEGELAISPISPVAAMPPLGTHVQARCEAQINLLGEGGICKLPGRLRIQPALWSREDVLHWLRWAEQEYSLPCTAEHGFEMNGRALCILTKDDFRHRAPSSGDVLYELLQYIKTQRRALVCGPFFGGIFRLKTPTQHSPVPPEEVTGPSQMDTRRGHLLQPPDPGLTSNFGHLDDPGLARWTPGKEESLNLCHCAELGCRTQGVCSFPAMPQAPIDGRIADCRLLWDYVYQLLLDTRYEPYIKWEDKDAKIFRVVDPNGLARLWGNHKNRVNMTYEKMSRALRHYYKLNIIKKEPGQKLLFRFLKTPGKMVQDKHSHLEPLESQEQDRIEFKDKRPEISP
How it was run: as §1

ELF5 = molecular target: T6, ELF5 (Homo sapiens, UniProt Q9UKW6-2 1-255)
T6 sequence: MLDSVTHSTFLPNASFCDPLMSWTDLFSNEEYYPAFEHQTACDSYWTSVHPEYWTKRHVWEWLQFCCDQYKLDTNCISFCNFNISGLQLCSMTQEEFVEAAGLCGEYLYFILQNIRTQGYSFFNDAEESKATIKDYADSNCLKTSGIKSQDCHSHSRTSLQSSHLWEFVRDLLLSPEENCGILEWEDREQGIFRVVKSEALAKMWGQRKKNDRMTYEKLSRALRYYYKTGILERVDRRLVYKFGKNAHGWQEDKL
How it was run: as §1

ETV3 = molecular target: T7, ETV3 (Homo sapiens, UniProt P41162-2 1-143)
T7 sequence: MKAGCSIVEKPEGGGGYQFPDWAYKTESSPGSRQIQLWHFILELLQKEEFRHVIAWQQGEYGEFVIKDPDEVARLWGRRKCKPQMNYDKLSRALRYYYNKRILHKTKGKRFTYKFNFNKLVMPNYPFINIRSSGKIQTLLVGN
How it was run: as §1

ETV6 = ETV6 (Homo sapiens, UniProt P41212 1-452)
How it was run: as §1

Chain of ETV6 (P41212 whole entry): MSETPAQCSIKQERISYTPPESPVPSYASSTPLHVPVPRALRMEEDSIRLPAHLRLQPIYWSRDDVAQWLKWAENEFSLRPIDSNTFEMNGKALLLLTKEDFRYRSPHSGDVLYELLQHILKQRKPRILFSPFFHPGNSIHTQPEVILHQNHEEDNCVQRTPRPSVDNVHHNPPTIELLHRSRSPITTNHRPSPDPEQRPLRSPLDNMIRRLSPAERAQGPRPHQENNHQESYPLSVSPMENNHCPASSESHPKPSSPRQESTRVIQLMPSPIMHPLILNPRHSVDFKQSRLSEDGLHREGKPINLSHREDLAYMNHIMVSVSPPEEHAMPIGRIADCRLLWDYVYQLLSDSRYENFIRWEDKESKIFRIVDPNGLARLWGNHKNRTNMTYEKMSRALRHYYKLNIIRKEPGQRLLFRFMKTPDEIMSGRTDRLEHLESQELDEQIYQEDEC

Sequence | binding signal (ERF) | binding signal (ETV3L) | binding signal (ETS2) | binding signal (SPDEF) | binding signal (ETV7) | binding signal (ELF5) | binding signal (ETV3) | binding signal (ETV6)
GCCTCG | 1.14 fold enrichment (6-mer frequency, TF over GST control) | 1.28 fold enrichment (6-mer frequency, TF over GST control) | 1.31 fold enrichment (6-mer frequency, TF over GST control) | 1.19 fold enrichment (6-mer frequency, TF over GST control) | 1.26 fold enrichment (6-mer frequency, TF over GST control) | 1.23 fold enrichment (6-mer frequency, TF over GST control) | 1.28 fold enrichment (6-mer frequency, TF over GST control) | 1.37 fold enrichment (6-mer frequency, TF over GST control)
AAGGAT | 1.12 fold enrichment (6-mer frequency, TF over GST control) | 1.21 fold enrichment (6-mer frequency, TF over GST control) | 1.14 fold enrichment (6-mer frequency, TF over GST control) | 1.37 fold enrichment (6-mer frequency, TF over GST control) | 1.05 fold enrichment (6-mer frequency, TF over GST control) | 1.43 fold enrichment (6-mer frequency, TF over GST control) | 1.24 fold enrichment (6-mer frequency, TF over GST control) | 1.21 fold enrichment (6-mer frequency, TF over GST control)
TATAGG | 1.18 fold enrichment (6-mer frequency, TF over GST control) | 1.14 fold enrichment (6-mer frequency, TF over GST control) | 1.13 fold enrichment (6-mer frequency, TF over GST control) | 1.19 fold enrichment (6-mer frequency, TF over GST control) | 1.22 fold enrichment (6-mer frequency, TF over GST control) | 1.23 fold enrichment (6-mer frequency, TF over GST control) | 1.17 fold enrichment (6-mer frequency, TF over GST control) | 1.11 fold enrichment (6-mer frequency, TF over GST control)
TCTCTT | 1.37 fold enrichment (6-mer frequency, TF over GST control) | 1.49 fold enrichment (6-mer frequency, TF over GST control) | 1.37 fold enrichment (6-mer frequency, TF over GST control) | 1.32 fold enrichment (6-mer frequency, TF over GST control) | 1.17 fold enrichment (6-mer frequency, TF over GST control) | 1.39 fold enrichment (6-mer frequency, TF over GST control) | 1.44 fold enrichment (6-mer frequency, TF over GST control) | 1.36 fold enrichment (6-mer frequency, TF over GST control)
TATCCG | 2.52 fold enrichment (6-mer frequency, TF over GST control) | 2.45 fold enrichment (6-mer frequency, TF over GST control) | 2.55 fold enrichment (6-mer frequency, TF over GST control) | 3.8 fold enrichment (6-mer frequency, TF over GST control) | 2.1 fold enrichment (6-mer frequency, TF over GST control) | 3.31 fold enrichment (6-mer frequency, TF over GST control) | 2.57 fold enrichment (6-mer frequency, TF over GST control) | 2.38 fold enrichment (6-mer frequency, TF over GST control)
CTCCTA | 1.49 fold enrichment (6-mer frequency, TF over GST control) | 1.36 fold enrichment (6-mer frequency, TF over GST control) | 1.32 fold enrichment (6-mer frequency, TF over GST control) | 1.34 fold enrichment (6-mer frequency, TF over GST control) | 1.37 fold enrichment (6-mer frequency, TF over GST control) | 1.41 fold enrichment (6-mer frequency, TF over GST control) | 1.23 fold enrichment (6-mer frequency, TF over GST control) | 1.29 fold enrichment (6-mer frequency, TF over GST control)
CGATTG | 1.24 fold enrichment (6-mer frequency, TF over GST control) | 1.17 fold enrichment (6-mer frequency, TF over GST control) | 1.15 fold enrichment (6-mer frequency, TF over GST control) | 1.22 fold enrichment (6-mer frequency, TF over GST control) | 1.18 fold enrichment (6-mer frequency, TF over GST control) | 1.11 fold enrichment (6-mer frequency, TF over GST control) | 1.07 fold enrichment (6-mer frequency, TF over GST control) | 1.22 fold enrichment (6-mer frequency, TF over GST control)
CTCCTC | 1.32 fold enrichment (6-mer frequency, TF over GST control) | 1.61 fold enrichment (6-mer frequency, TF over GST control) | 1.33 fold enrichment (6-mer frequency, TF over GST control) | 1.29 fold enrichment (6-mer frequency, TF over GST control) | 1.29 fold enrichment (6-mer frequency, TF over GST control) | 1.32 fold enrichment (6-mer frequency, TF over GST control) | 1.22 fold enrichment (6-mer frequency, TF over GST control) | 1.38 fold enrichment (6-mer frequency, TF over GST control)
TATTAT | 1.19 fold enrichment (6-mer frequency, TF over GST control) | 1.24 fold enrichment (6-mer frequency, TF over GST control) | 1.16 fold enrichment (6-mer frequency, TF over GST control) | 1.29 fold enrichment (6-mer frequency, TF over GST control) | 1.28 fold enrichment (6-mer frequency, TF over GST control) | 1.2 fold enrichment (6-mer frequency, TF over GST control) | 1.27 fold enrichment (6-mer frequency, TF over GST control) | 1.3 fold enrichment (6-mer frequency, TF over GST control)
ATACCC | 1.14 fold enrichment (6-mer frequency, TF over GST control) | 1.18 fold enrichment (6-mer frequency, TF over GST control) | 1.24 fold enrichment (6-mer frequency, TF over GST control) | 1.27 fold enrichment (6-mer frequency, TF over GST control) | 1.18 fold enrichment (6-mer frequency, TF over GST control) | 1.18 fold enrichment (6-mer frequency, TF over GST control) | 1.18 fold enrichment (6-mer frequency, TF over GST control) | 1.09 fold enrichment (6-mer frequency, TF over GST control)
AGGTCT | 1.26 fold enrichment (6-mer frequency, TF over GST control) | 1.14 fold enrichment (6-mer frequency, TF over GST control) | 1.2 fold enrichment (6-mer frequency, TF over GST control) | 1.1 fold enrichment (6-mer frequency, TF over GST control) | 1.2 fold enrichment (6-mer frequency, TF over GST control) | 1.16 fold enrichment (6-mer frequency, TF over GST control) | 1.11 fold enrichment (6-mer frequency, TF over GST control) | 1.07 fold enrichment (6-mer frequency, TF over GST control)
GCTCTA | 1.27 fold enrichment (6-mer frequency, TF over GST control) | 1.24 fold enrichment (6-mer frequency, TF over GST control) | 1.16 fold enrichment (6-mer frequency, TF over GST control) | 1.15 fold enrichment (6-mer frequency, TF over GST control) | 1.19 fold enrichment (6-mer frequency, TF over GST control) | 1.14 fold enrichment (6-mer frequency, TF over GST control) | 1.1 fold enrichment (6-mer frequency, TF over GST control) | 1.09 fold enrichment (6-mer frequency, TF over GST control)
TATGGG | 1.19 fold enrichment (6-mer frequency, TF over GST control) | 1.13 fold enrichment (6-mer frequency, TF over GST control) | 1.15 fold enrichment (6-mer frequency, TF over GST control) | 1.14 fold enrichment (6-mer frequency, TF over GST control) | 1.24 fold enrichment (6-mer frequency, TF over GST control) | 1.16 fold enrichment (6-mer frequency, TF over GST control) | 1.17 fold enrichment (6-mer frequency, TF over GST control) | 1.34 fold enrichment (6-mer frequency, TF over GST control)
ACGCTA | 1.2 fold enrichment (6-mer frequency, TF over GST control) | 1.12 fold enrichment (6-mer frequency, TF over GST control) | 1.01 fold enrichment (6-mer frequency, TF over GST control) | 1.15 fold enrichment (6-mer frequency, TF over GST control) | 1.17 fold enrichment (6-mer frequency, TF over GST control) | 1.12 fold enrichment (6-mer frequency, TF over GST control) | 1.21 fold enrichment (6-mer frequency, TF over GST control) | 1.08 fold enrichment (6-mer frequency, TF over GST control)
ATACGA | 1.17 fold enrichment (6-mer frequency, TF over GST control) | 1.1 fold enrichment (6-mer frequency, TF over GST control) | 1.17 fold enrichment (6-mer frequency, TF over GST control) | 1.18 fold enrichment (6-mer frequency, TF over GST control) | 1.11 fold enrichment (6-mer frequency, TF over GST control) | 1.17 fold enrichment (6-mer frequency, TF over GST control) | 1.11 fold enrichment (6-mer frequency, TF over GST control) | 1.08 fold enrichment (6-mer frequency, TF over GST control)
